The subject of this test is A673/TR/shEF. The test is described as follows: cell viability (LOESS-normalised, relative to median of negative controls) (log2 ratio); higher = more viable cells (less compound effect), active = hit call of the paper (over 3 MAD below the median). Particulars: treatment time: 72 h. Put shortly:
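Doxycycline, present or absent from 24 h before compounds, was used to induce EWS-FLI1 shRNA knockdown in A673/TR/shEF Ewing sarcoma cells at 1,500 per well in 384-well plates. Cells then received library compounds at two or more concentrations, or DMSO controls, for three days. Viability was measured by CellTiter-Glo luminescence on an Envision reader, and per-plate LOESS correction, division by the negative-control median and log2 transformation followed.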

[1] abbreviates: 0.25 µM, library screen: screen1, EWS-FLI1 expression: high (no doxycycline).
Where [2] appears, read: 0.25 µM, library screen: screen1, EWS-FLI1 expression: low (doxycycline-induced shRNA knockdown).
The mark [3] stands for this setting: 2.5 µM, library screen: screen1, EWS-FLI1 expression: high (no doxycycline).
Setting [4] is: 2.5 µM, library screen: screen1, EWS-FLI1 expression: low (doxycycline-induced shRNA knockdown).
[5] abbreviates: 0.25 µM, library screen: screen2, EWS-FLI1 expression: high (no doxycycline).
Setting [6] is: 0.25 µM, library screen: screen2, EWS-FLI1 expression: low (doxycycline-induced shRNA knockdown).
Setting [7] is: 2.5 µM, library screen: screen2, EWS-FLI1 expression: high (no doxycycline).
Setting [8] is: 2.5 µM, library screen: screen2, EWS-FLI1 expression: low (doxycycline-induced shRNA knockdown).
[9] abbreviates: 0.103 µM, library screen: screen3, EWS-FLI1 expression: high (no doxycycline).
[10] abbreviates: 0.103 µM, library screen: screen3, EWS-FLI1 expression: low (doxycycline-induced shRNA knockdown).
Setting [11] is: 0.308 µM, library screen: screen3, EWS-FLI1 expression: high (no doxycycline).
Setting [12] is: 0.308 µM, library screen: screen3, EWS-FLI1 expression: low (doxycycline-induced shRNA knockdown).
Setting [13] is: 0.926 µM, library screen: screen3, EWS-FLI1 expression: high (no doxycycline).
[14] abbreviates: 0.926 µM, library screen: screen3, EWS-FLI1 expression: low (doxycycline-induced shRNA knockdown).
Setting [15] is: 2.8 µM, library screen: screen3, EWS-FLI1 expression: high (no doxycycline).
Where [16] appears, read: 2.8 µM, library screen: screen3, EWS-FLI1 expression: low (doxycycline-induced shRNA knockdown).
Setting [17] is: 8.3 µM, library screen: screen3, EWS-FLI1 expression: high (no doxycycline).
Where [18] appears, read: 8.3 µM, library screen: screen3, EWS-FLI1 expression: low (doxycycline-induced shRNA knockdown).
The mark [19] stands for this setting: 25 µM, library screen: screen3, EWS-FLI1 expression: high (no doxycycline).
[20] abbreviates: 25 µM, library screen: screen3, EWS-FLI1 expression: low (doxycycline-induced shRNA knockdown).

The record followed here is the supplement of paper PMC6089552.

Screen size: about 3,200 compounds; about 300 (9.4%) showed activity. The list comes from a sample in which actives are over-represented; it also holds similar structures and randomly drawn compounds. Unmarked numbers belong to inactive results.

Turning to `CC(=O)N1CCC[C@H]1C(=O)O`, the “cell viability (log2)” value is 0.138 under setting [1], 0.0212 under setting [2], 0.184 under setting [3] and 0.0486 under setting [4].
For `C=C1c2cc(OC)ccc2NC(=O)N1c1ccccc1` the same measures were 0.0622, 0.09, 0.104 and 0.0838.
As to `CC(C)NC[C@H](O)c1ccc(O)c(O)c1`, the “cell viability (log2)” value is, setting by setting: under setting [5], 0.15; under setting [6], 0.0965; under setting [7], 0.0541; under setting [8], 0.0273.
In the case of `COC(=O)C[C@H]1C(C)(C)[C@@H](OC(C)=O)[C@@H]2CC3=C4CC(=O)O[C@@H](c5ccoc5)[C@]4(C)CC[C@@H]3[C@@]1(C)C2=O`, the “cell viability (log2)” value was 0.0358 under setting [1], 0.0144 under setting [2], 0.0778 under setting [3] and 0.108 under setting [4].
For `COc1cc(/C=C/CO)ccc1O` the same measures were 0.0482, 0.111, 0.0791 and 0.0869.
With `COc1cc(O)cc(/C=C/c2ccccc2)c1`, the “cell viability (log2)” value under setting [1] was 0.0443, the “cell viability (log2)” value under setting [2] was 0.0713, the “cell viability (log2)” value under setting [3] was 0.167 and the “cell viability (log2)” value under setting [4] is 0.125.
In the case of `Oc1ccc(/C=C/c2cc(O)cc(O)c2)cc1`, the “cell viability (log2)” value under setting [9] was 0.0131; the “cell viability (log2)” value under setting [10] was 0.0367; the “cell viability (log2)” value under setting [1] is 0.0839; the “cell viability (log2)” value under setting [2] is 0.0347; the “cell viability (log2)” value under setting [5] is -1.5 (active); the “cell viability (log2)” value under setting [6] is -1.81 (active). For the same compound, the “cell viability (log2)” value was -0.0479 under setting [11]; 0.0776 under setting [12]; 0.0102 under setting [13]; 0.0306 under setting [14]; 0.127 under setting [3]; 0.2 under setting [4]. Moreover, the “cell viability (log2)” value runs as follows: under setting [7], -2.99 (active); under setting [8], -3.07 (active); under setting [15], -0.00513; under setting [16], 0.017; under setting [17], -0.0335; under setting [18], 0.0785. Besides, the “cell viability (log2)” value by setting is: under setting [19], -0.23 (active); under setting [20], 0.0525.
On to `O=c1cc(O)cc(/C=C/c2ccc(O)c(O)c2)o1`, for which the “cell viability (log2)” value by setting is: under setting [5], 0.159; under setting [6], 0.05; under setting [7], 0.0405; under setting [8], 0.104.
Turning to `Oc1cc(O)cc(/C=C/c2ccc(O)c(O)c2)c1`, the “cell viability (log2)” value runs as follows: (0.025 µM, library screen: screen1, EWS-FLI1 expression: high (no doxycycline)) 0.0929; (0.025 µM, library screen: screen1, EWS-FLI1 expression: low (doxycycline-induced shRNA knockdown)) 0.00184; under setting [1], 0.117; under setting [2], 0.0696; under setting [5], -0.0238; under setting [6], 0.0864. Further, the “cell viability (log2)” value under setting [3] is 0.0516; the “cell viability (log2)” value under setting [4] is 0.151; the “cell viability (log2)” value under setting [7] is 0.187; the “cell viability (log2)” value under setting [8] was 0.0106; the “cell viability (log2)” value (25 µM, library screen: screen1, EWS-FLI1 expression: high (no doxycycline)) was -0.42 (active); the “cell viability (log2)” value (25 µM, library screen: screen1, EWS-FLI1 expression: low (doxycycline-induced shRNA knockdown)) was 0.162.
As to `Oc1cc(O)cc(/C=C/c2ccccc2)c1`, the “cell viability (log2)” value is 0.0674 under setting [1], 0.00318 under setting [2], 0.07 under setting [3] and 0.0614 under setting [4].
`C=C1CC/C=C(/C)CC[C@@H]2[C@@H]1CC2(C)C`: the “cell viability (log2)” value is, setting by setting: under setting [1], 0.102; under setting [2], 0.0257; under setting [3], 0.165; under setting [4], 0.118.
Consider `CC1(C)CC[C@]2(C(=O)O)[C@H](O)C[C@]3(C)C(=CC[C@@H]4[C@@]5(C)CC[C@H](O)C(C)(C)[C@@H]5CC[C@]43C)[C@@H]2C1`, for which the “cell viability (log2)” value reads like this: under setting [1], 0.0739; under setting [2], 0.0342; under setting [3], 0.0945; under setting [4], 0.121.
The corresponding values for `CC1(C)C(=O)CCC2(C)C1CC(O)C1(C)C2CCC2(C)C(c3ccoc3)OC(=O)C3OC321` (stereo not given) are 0.0271, -0.0613, 0.1 and -0.017.
Regarding `NC(N)=NCCSSCCN=C(N)N`, the “cell viability (log2)” value is, setting by setting: under setting [5], 0.208; under setting [6], 0.0937; under setting [7], 0.0577; under setting [8], 0.063.
As for `O=c1cccc2ccc(O)c(O)c2c1O`, the “cell viability (log2)” value by setting is: under setting [1], 0.0319; under setting [2], -0.0442; under setting [3], 0.142; under setting [4], -0.0155.
On to `COc1cc(Cc2cnc(N)nc2N)cc(OC)c1OC`, for which the “cell viability (log2)” value runs as follows: under setting [1], 0.149; under setting [2], 0.184; under setting [5], -0.215 (active); under setting [6], -0.0762 (active); under setting [3], 0.204; under setting [4], 0.321. Further, the “cell viability (log2)” value is, setting by setting: under setting [7], -1.67 (active); under setting [8], -2.59 (active).
In the case of `COc1ccc(CN2CCN(Cc3cc(OC)c(OC)c(OC)c3)CC2)cc1`, the “cell viability (log2)” value was 0.174 under setting [1], 0.0733 under setting [2], 0.142 under setting [3] and -0.0868 under setting [4].
For `COc1cc(O)cc(OC)c1OC` the same measures were 0.0343, 0.0156, 0.173 and 0.0956.
For the compound `COc1ccc(-c2coc3cc(OC)cc(O)c3c2=O)cc1`, the “cell viability (log2)” value is 0.0141 under setting [1], 0.0676 under setting [2], 0.102 under setting [3] and 0.184 under setting [4].
For `COc1cc(CN2CCN(Cc3ccco3)CC2)cc(OC)c1`, the “cell viability (log2)” value is, setting by setting: under setting [1], -0.0146; under setting [2], 0.0935; under setting [3], 0.0118; under setting [4], 0.0977.
Turning to `CCCS(=O)(=O)Nc1ccc(F)c(C(=O)c2c[nH]c3ncc(-c4ccc(Cl)cc4)cc23)c1F`, the “cell viability (log2)” value is 0.0151 under setting [9]; 0.0756 under setting [10]; -0.0936 under setting [11]; 0.103 under setting [12]; -0.131 under setting [13]; 0.105 under setting [14]. The “cell viability (log2)” value is, setting by setting: under setting [15], -0.159; under setting [16], 0.126; under setting [17], -0.177; under setting [18], 0.106; under setting [19], -0.179 (active); under setting [20], 0.0931.
